# HP1b binding inh: inhibitors of HP1-beta chromodomain binding to methylated histone tails. AlphaScreen HP1-beta / biotin-H3K9me3 peptide binding. Potency, µM (top dose mostly 114 µM), for the others: at the top dose activity change, negative = inhibition, most hits filed as inhibitors. 390,000 compounds, 0.56% hits. AID 540317; also: nearly all actives have a fitted effect of over 70% in size
#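 Compound inhibition of the preformed complex between 50 nM HP1-beta and 50 nM biotinylated H3K9me3 peptide was read by AlphaScreen. Buffer was PBS pH 7.4 with 0.01% Tween-20. Incubations ran 30 min at room temperature, with 10 ug/mL donor/acceptor beads.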
# G9a inh: inhibitors of human histone lysine methyltransferase G9a. 350,000 compounds, 8.8% hits. Potency, µM (titrated, usually from 102 µM), for the others: at the highest dose activity, negative = inhibition, most hits filed as inhibitors. G9a H3K9 monomethylation, AlphaScreen, 2 h. Q96KQ7. AID 504332; also: % is scaled to controls: 0 for no effect and ±100 for the full control effect; nearly all actives have a fitted effect of over 75% in size
#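 AlphaScreen detection with an anti-monomethyl H3K9 antibody quantified product after a 2 h room-temperature reaction containing 500 nM biotinylated H3K9 peptide, 20 µM SAM and 20 nM enzyme, which had been preincubated 15 min with compound.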
# PLK1 PBD block: blocks phosphopeptide binding to human PLK1 polo-box domain | P53350 | Plk1 PBD binding of FITC phosphopeptide, fluorescence polarization | Potency, µM, without a hit: max response, negative = inhibition, actives largely listed as inhibitors | 360,000 compounds, 2.8% hits | AID 720504; also: series mostly up to about 57 µM; % is scaled to controls: 0 for no effect and ±100 for the full control effect; nearly all actives have a fitted effect of over 65% in size
# JMJD2A Tudor: blocks the human JMJD2A Tudor domain | AlphaScreen JMJD2A-Tudor / H3K4me3 peptide binding | AID 504339 | 390,000 compounds, 4.4% hits | Potency, µM (doses to about 114 µM), without a hit: at the top dose activity change, negative = inhibition, actives largely listed as inhibitors | O75164; also: % is scaled to controls: 0 for no effect and ±100 for the full control effect; nearly all actives have a fitted effect of over 50% in size
# BAZ2B block: inhibitors of human BAZ2B bromodomain; Potency, µM (doses to about 114 µM), for the others: top-dose activity change, negative = inhibition, hits mostly inhibitors; AlphaScreen BAZ2B-H3K14Ac peptide displacement; Q9UIF8; 360,000 compounds, 4.4% hits; also: % is scaled to controls: 0 for no effect and ±100 for the full control effect; nearly all actives have a fitted effect of over 60% in size
#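 AlphaScreen luminescence quantifies BAZ2B engagement of H3K14Ac peptide; the protein and biotinylated peptide are both at 50 nM final, buffer PBS pH 7.4 with 0.01% Tween-20, all steps at room temperature.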
# Sfp PPTase inh: blocks B. subtilis Sfp PPTase activity | 310,000 compounds, 3.5% hits | Biochemical Sfp PPTase activity, qHTS | Q9F4F7 | Potency, µM, for inactives: largest response in the series, negative = inhibition, most hits filed as inhibitors;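 also: the enzyme is Sfp with the accession as filed and its product quenches rhodamine fluorescence; 0% = enzyme reaction without inhibitor and -100% = no enzyme wells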
#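 Sfp 15 nM + cpd, 15 min RT; start w/ rhodamine-CoA 5 uM, BHQ-2-YbbR 12.5 uM (final); 50 mM Hepes pH 7.6, 10 mM MgCl2, 0.01% NP-40, 0.01% BSA; read 525/598 nm at 0 and 30 min.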
# Numbers without * were called inactive; u = inconclusive; x = no result shown; ! = a repeat was not active; [ ] = another dose, or the depositor's remark. An excerpt weighted towards active compounds, which were near 12% of everything screened. Calls follow the shape of the dose curve; as a rule, active = well fitted curve in the direction sought with a large enough effect; inconclusive = small, poorly fitted or top-dose-only effect, or another doubt; inactive = no such curve, though single readings can be large; an effect the other way counts as inactive or inconclusive. Potency is read from the fitted curve at half-maximal effect.
SMILES,HP1b binding inh,G9a inh,PLK1 PBD block,JMJD2A Tudor,BAZ2B block,Sfp PPTase inh
COC(=O)c1c(NC(=O)Cc2cccs2)sc2c1CCC(C)C2 (centres undefined),-11%,u,21µM*,-11%,-5%,20µM*
COc1cccc(/C=N/Nc2ccc(S(=O)(=O)O)cc2)c1O,27%,2.2µM*,-3%,-15%,u,u
Cn1nnc2cc(NC(=O)N3CCN(c4ccccn4)CC3)ccc21,8%,-1%[12.7 µM],-7%,-4%,u,21%
COc1ccc2c(c1)c1nnc(SC(C)C)nc1n2C,25%,x,x,-26%,x,x
CCNC(=S)Nc1ccc(C)c(S(=O)(=O)Nc2ccccc2OC)c1,23%,x,-14%,-7%,-20%,3%
COc1ccc(C2=Nn3c(nnc3-c3ccccc3OC)SC2)cc1OC,10%,24%,-5%,-10%,-4%,6%
CCOC(=O)c1oc2ccccc2c1NC(=O)c1ccco1,26%,u,-14%,4%,0%,8%
CCOC(=O)NC1(Nc2ccc(Cl)cn2)Oc2ccccc2O1,x,6.3µM*,x,x,u,32µM*
Nc1ncnc2c1ncn2C1OC(C(=O)NC2CC2)C(O)C1O (centres undefined),28%,-5%[59 µM],-6%,-13%,-2%,x
O=C1NC(=S)SC1=Cc1ccc(Cl)cc1,-26%,x,u,u,x,x
COc1ccc(/C=N/NC(=S)Nc2cccc(C(=O)O)c2)cc1OC,17%,u,-2%,-17%,8%,-18%
CCOC(=O)CSC1=NC(=O)CS1,29%,u,u,-14%,u,79µM*
CC1=CC(C)(C)Nc2ccccc21,24%,6%[0.501 µM],-2%,u,50µM*!,79µM*
Cc1nc(C)c(C(=O)C2=C(O)C(=O)N(CCN3CCOCC3)C2c2cccs2)s1 (centres undefined),35%,u,-7%,u,-32%,-21%
O=C(COC(=O)CNC(=O)c1ccc(Cl)cc1Cl)NC(=O)NCc1ccccc1,42%,56µM*,-2%,0%,2%,x
O=C(CCN1CCOCC1)Nc1ccc2c(c1)CCC2,28%,-2%[12.7 µM],2%,12%,4%,-6%
COC(=O)c1ccc(CSc2nc3ccc(S(=O)(=O)N4CCOCC4)cc3[nH]2)cc1,11%,14µM*,-6%,-32%,-28%,1%
NC(=O)[C@@H]1[C@@H]2C(=O)N(c3ccc(F)cc3)C(=O)[C@@H]2[C@H]2C=Cc3ccccc3N21,u,8.9µM*,u,-34%,-36%,56µM*
O=C(Nc1cccc2cccnc12)c1ccc(Br)o1,24%,u,-2%,4%,-10%,-22%
O=C(Nc1ccc(Br)cc1Cl)c1cnccn1,11%,-10%[59 µM],u,50µM*,-7%,16%
Cc1nc(Cl)sc1C(=O)Nc1cccc(C(F)(F)F)c1,87%,x,-19%,0%,x,x
COc1cc(/C=N/Nc2ccc(Cl)c(C(=O)O)c2)ccc1OC(=O)c1ccc(F)cc1,7%,u,u,u,u,-15%
COc1cccc(/C=C/C(=O)N2CCN(S(=O)(=O)c3ccccc3)CC2)c1OC,29%,50µM*,5%,-2%,u,4%
Cc1oc2ncn(CC(C)C)c(=O)c2c1C(=O)NCCc1ccccc1,33%,-27%[59 µM],x,-4%,10%[57.1 µM],x
C=CCn1c(SCc2cc(=O)n3cc(C)ccc3n2)nnc1-c1ccc(F)cc1,26%,-17%[59 µM],0%,3%,4%,2%
CCOC(=O)C1CCCN(CCC(=O)Nc2ccccc2)C1 (centres undefined),48%,u,-1%,5%,-5%,22%
O=C(NC(=S)N1CCN(c2ccccn2)CC1)c1ccco1,11%,56µM*,-9%,-12%,u,-27%
COc1ccc(C(C)=O)cc1CSCC(=O)O,11%,0%,-9%,0%,-13%,8%
O=C(CSc1ccc2ccccc2n1)NCc1ccc2c(c1)OCO2,-3%,u,24µM*,u,1%,-11%

# Screening results from PubChem.
